# High-throughput results as filed in PubChem.
# Compounds with a hit are over-represented: about 3% of the library has one in this group of screens.
# Fh CTSL1 inh: Fasciola hepatica cathepsin L1 inhibitors, primary screen, counter-screen for PFM18AAP inhibitor project, biochemical, QFRET, fluorogenic peptide substrate. recombinant F. hepatica cathepsin L1, Z-Leu-Arg-MCA fluorescence. inhibition, % at 5.96 µM. actives 0.49% (n = 300,000);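 active = inhibition above the mean of all tested compounds plus 3 SD, set per screening campaign, cut at about 17% in these data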
# PAFAH2 inh: PAFAH2 enzyme inhibitors, primary screen, biochemical, fluorescence polarization, human; Platelet-activating factor acetylhydrolase 2, cytoplasmic (Homo sapiens), Q99487; recombinant PAFAH2, FP-rhodamine activity probe; inhibition, % at 3.39 µM; actives 0.99% (n = 340,000);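 active = inhibition above the mean over all tested compounds plus 3 SD, cut at about 30% in these data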;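 note: inhibitors block probe labeling of enzyme so polarization drops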
# PAFAH1B2 FP inh: PAFAH1B2 enzyme inhibitors, primary screen, biochemical, fluorescence polarization, human | recombinant PAFAH1B2, FP-rhodamine activity probe | inhibition, % at 3.39 µM | actives 1.2% (n = 340,000) | AID 492953, 2010;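 active = inhibition above the mean of all tested compounds plus 3 SD, cut at about 24% in these data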
# Target sequence (P68402 whole entry, looked up): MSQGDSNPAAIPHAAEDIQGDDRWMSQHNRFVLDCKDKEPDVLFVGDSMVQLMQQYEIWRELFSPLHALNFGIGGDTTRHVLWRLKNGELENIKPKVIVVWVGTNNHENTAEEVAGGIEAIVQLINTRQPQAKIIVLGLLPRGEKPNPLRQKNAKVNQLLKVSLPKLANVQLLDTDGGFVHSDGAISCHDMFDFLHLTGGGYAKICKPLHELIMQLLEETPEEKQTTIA
# PAFAH1B3 inh: PAFAH1B3 enzyme inhibitors, primary screen, biochemical, fluorescence polarization, human | inhibition, % at 3.39 µM | recombinant PAFAH1B3, FP-rhodamine probe | AID 492972, 2010 | actives 0.28% (n = 340,000) | Platelet-activating factor acetylhydrolase IB subunit alpha1 (Homo sapiens), Q15102;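 active = inhibition above the screen-wide average of all tested compounds plus 3 SD, cut at about 25% in these data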
# pPAFAH FP inh: pPAFAH enzyme inhibitors, primary screen, biochemical, fluorescence polarization, human; Platelet-activating factor acetylhydrolase (Homo sapiens), Q13093; recombinant pPAFAH, FP-rhodamine probe fluorescence polarization; inhibition, % at 3.39 µM; actives 1.5% (n = 330,000); AID 463082, 2010;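 active = inhibition above the mean inhibition across the screen plus 3 SD, cut at about 25% in these data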;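 note: inhibitors block binding of the rhodamine activity-based probe so polarization drops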
# PP5 primary: PP5 phosphatase inhibitors, primary screen, biochemical, fluorescence; purified PP5c, OMFP substrate fluorescence; inhibition, % at 6.7 µM; actives 0.18% (n = 320,000);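 active = inhibition above the campaign's mean inhibition across all tested compounds plus 3 SD, cut at about 9.5% in these data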
# Numbers stand for hits; . = inactive; / = not tested or not shown.
SMILES,Fh CTSL1 inh,PAFAH2 inh,PAFAH1B2 FP inh,PAFAH1B3 inh,pPAFAH FP inh,PP5 primary
COc1cccc(C2Nc3c(F)cc(Br)cc3C3C=CCC32)c1OC (configuration not stated),.,.,.,.,.,.
CCOC(=O)/C=C/C(=O)Nc1ccc(S(=O)(=O)N2CCCCCC2)cc1,31,.,.,.,.,.
N#CCC(=O)Nc1ccc(C(=O)OCC(=O)N2CCN(C(=O)c3ccco3)CC2)cc1,/,.,.,.,.,/
Cc1cc2cc(C(c3nnnn3Cc3ccco3)N3CCc4ccccc43)c(=O)[nH]c2cc1C (configuration not stated),.,.,.,.,30,.
Cc1ccc(C(=O)N2CCCC(CCC(=O)N3CCN(c4ccccn4)CC3)C2)s1 (configuration not stated),.,.,.,.,30,.
CN(C1=C(N2CCCCC2)C(=O)c2ccccc2C1=O)c1ccccc1,.,.,.,.,.,.
COc1ccc(CN2CCN(Cc3ccc4cc(F)ccc4n3)CC2CCO)c(C)c1C (configuration not stated),.,.,.,.,.,.
O=C(CCc1ccccc1)NNC(=S)NCc1ccc(Cl)cc1,.,.,25,.,28,.
COc1ccc(N2CCN(C(=O)c3cn(CC4CCCCC4)nn3)CC2)cc1,.,.,.,.,28,.
CCOc1ccccc1NC(=O)c1ccc2c(c1)C(=O)N(CC1CCCO1)C2=O (configuration not stated),17.5,.,.,.,.,.
O=S1(=O)CCOC[C@H](Cc2ccccc2)N1Cc1ccc(F)cc1,.,.,33,.,.,.
COc1cccc(/C=C/C(=O)OCC(=O)Nc2ccc(Cl)cn2)c1,.,32,.,.,.,.
Cc1ccc(C)c(NS(=O)(=O)c2ccc(OCC(=O)N3CCCC3)cc2)c1,.,.,.,.,25,.
COc1ccc(C(=O)NNC2CC(=O)N(Cc3ccc(Cl)cc3)C2=O)cc1OC (configuration not stated),.,.,.,.,33,.
Cc1ccc2oc(-c3cccc(NC(=O)c4ccc(Br)o4)c3C)nc2c1,.,.,.,.,.,.
COc1ccc(-n2nnnc2SCC(=O)c2ccc(O)c(O)c2)cc1,.,.,.,.,30,.
CC[C@]12c3[nH]c4cc(CCC(=O)N(C)C)ccc4c3CCN1C(=O)[C@@H](CC(=O)NC/C=C(\C)CCC=C(C)C)C[C@@H]2C(=O)N1CCN(C(=O)C2CC2)CC1,/,.,.,.,29,/
CCSc1n[nH]c2nc3c(c(=O)n12)C1(CCCCC1)Cc1ccccc1-3,.,58,82,.,.,.
COc1ccccc1N(C)S(=O)(=O)c1ccc(C(=O)Nc2ccc(C)cc2C)cc1,/,.,.,.,/,/
CCn1c(SCC(=O)Nc2nncs2)nnc1C(C)NC(=O)c1ccccc1Br (configuration not stated),.,.,.,.,.,.
CCCOP(=O)(c1ccc(N(C)C)cc1)C(Nc1ccccc1)c1ccc(C)cc1 (configuration not stated),21,.,.,.,.,.
COc1ccc(-n2nnnc2SCC(N)=O)cc1,.,.,.,.,.,.
O=C(CCc1nc(-c2ccccc2Cl)no1)Nc1cccnc1,.,.,.,.,.,.
COC(=O)C(Cc1ccc(O)cc1)NC(=O)c1ccccc1 (configuration not stated),.,.,.,.,.,.
CC(C)(C)c1ccc(NC(=O)N2CCCN(c3ccc([N+](=O)[O-])cn3)CC2)cc1,.,.,25,.,.,.
Cc1ccc(C)c(-c2cc(C(=O)NNC(=S)NCC(C)C)c3ccccc3n2)c1,.,.,.,.,26,.
